{"source": "PubChem BioAssay (Tox21)", "note": "Results filed as inconclusive are left out. A number with no mark means an inactive call. Activity calls are given as the source filed them. Calls follow the shape of the dose curve; as a rule, active = well fitted curve in the direction sought with a large enough effect in the signal ratio in the repeat runs (not every such curve was filed as active); inconclusive = weak or mixed curves, or a change in a side signal; inactive = no such curve, though single readings can be large or run the other way; the % refers to the signal ratio. % is scaled to controls: 0 for no effect and ±100 for the full control effect."}
{"test": "qHTS assay to identify small molecule agonists of the NFkB signaling pathway (AID 1159509)", "conditions": "NFkB-bla ME-180 cells, beta-lactamase FRET ratio, 5 h; series mostly up to 61 µM", "description": "National Center for Advancing Translational Sciences [NCATS]\nNIH Chemical Genomics Center [NCGC]\nU.S. Environmental Protection Agency [EPA]\nNational Institutes of Environmental Health Sciences [NIEHS]\nNational Toxicology Program [NTP]\nU.S. Food and Drug Administration [FDA]\nTranscription factors and their stimulated target gene expression play pivotal roles across many cellular processes including responses to environmental stimuli. Proper regulation of associated pathways is critical to maintain cell health and function. Constitutive activation of transcription factor pathways has been implicated in tumors as it may block cellular functions such as apoptosis and lead to invasion and metastasis. One important transcription factor that stimulates gene expression in response to cytokines, UV radiation, and other stimuli is nuclear factor-kappa B (NFkB). To measure activation of the NFkB pathway, the CellSensor NFkB-bla ME-180 cell line (Life Technologies, Carlsbad, CA) that stably expresses beta-lactamase reporter gene under the regulation of a NF-kB response element was used. This assay allows measurement of the NFkB pathway activity induced by compounds in a ME-180 cell line. This system quantitates NF-kB activity using a FRET-based assay system where beta-lactamase expression disrupts FRET, allowing for fluorescent measurement of activity. This cell line has been used to screen the Tox21 10K compound library and to identify compounds that induce the NFkB pathway activity.\nTox21 Assay Protocol Summary:\nNFkB-bla ME-180 cells were dispensed at 2,000 cells/6 uL of assay medium per well into black wall/clear-bottom 1536-well plates using a Multidrop Combi (ThermoFisher Scientific, Waltham, MA) dispenser. After the assay plates were incubated at 37 C and 5% CO2 for an overnight, 23 nL of compounds dissolved in DMSO, positive controls or DMSO only was transferred to the assay plate by a Pintool station (Kalypsys, San Diego, CA). The assay plates were incubated at 37 C and 5% CO2 for 5 hr. One uL of LiveBLAzer B/G FRET substrate (Life Technologies) was added using a Flying Reagent Dispenser (Aurora Discovery, San Diego, CA) and the plates were incubated at room temperature for 1.5 hr. Fluorescence intensity (405 nm excitation, 460 nm and 530 nm emissions) was measured using an Envision plate reader (PerkinElmer, Shelton, CT)."}
{"smiles": "O=C1OC(=O)c2cc(Oc3ccc4c(c3)C(=O)OC4=O)ccc21", "outcome": "inactive"}
{"smiles": "CN(C)CCOCCN(C)CCO", "outcome": "inactive"}
{"smiles": "O=C(O)Cc1cccc(-c2cc(CCCCCCc3ccc(O[C@H]4O[C@H](CO)[C@@H](O)[C@H](O)[C@@H]4O)c(-c4cccc(CC(=O)O)c4)c3)ccc2O[C@H]2O[C@H](CO)[C@@H](O)[C@H](O)[C@@H]2O)c1", "activation": "0.357% [at 0.628 µM]"}
{"smiles": "CC(=O)OCC(=O)[C@@]1(O)[C@H](OC(C)=O)C[C@H]2[C@@H]3CCC4=CC(=O)C=C[C@]4(C)[C@@]3(F)[C@@H](O)C[C@@]21C", "outcome": "inactive"}
{"smiles": "O=C1CC[C@H](C(=O)N2CCCCC2)N1", "outcome": "inactive"}
{"smiles": "CC(=O)OC(C)c1ccccc1", "note": "(stereo not given)", "outcome": "inactive"}
{"smiles": "CC(C)COC(=O)/C=C/c1ccccc1", "outcome": "inactive"}
{"smiles": "C=C(C)C(=O)OC1CC(C)CC(C)(C)C1", "note": "(stereo not given)", "outcome": "inactive"}
{"smiles": "C1=C\\CC/C=C\\CC/1", "outcome": "inactive"}
{"smiles": "CC(=O)/C=C/c1ccco1", "outcome": "inactive"}
{"smiles": "O=C(O)c1ccccc1C(=O)OCc1ccccc1", "outcome": "inactive"}
{"smiles": "Cc1cc(O)c2c(c1)C(=O)c1cccc(O)c1C2=O", "outcome": "inactive"}
{"smiles": "CO[Si](CCCCl)(OC)OC", "outcome": "inactive"}
{"smiles": "NS(=O)(=O)c1ccc(Cl)c(S(N)(=O)=O)c1", "outcome": "inactive"}
{"smiles": "Cc1ccccc1C", "outcome": "inactive"}
{"smiles": "Nc1ccc(/C=C/c2ccc(N)cc2S(=O)(=O)O)c(S(=O)(=O)O)c1", "activation": "0.561% [at 0.628 µM]"}
{"smiles": "CN(C1CCCCC1)S(=O)(=O)c1ccccc1N", "outcome": "inactive"}
{"smiles": "CCCCC(CC)COC(=O)c1ccccc1", "note": "(stereo not given)", "outcome": "inactive"}
{"smiles": "F[Si-2](F)(F)(F)(F)F", "outcome": "inactive"}
{"smiles": "O=C(CN1CCN(Cc2ccc3c(c2)OCO3)CC1)N1c2ccccc2Sc2ccccc21", "outcome": "inactive"}
{"smiles": "C=C[Si](C)(C)O[Si](C)(C)C=C", "outcome": "inactive"}
{"smiles": "O=[Si]=O", "outcome": "inactive"}
{"smiles": "Nc1ccc(S(=O)(=O)NC(=O)c2ccccc2)cc1", "outcome": "inactive"}
{"smiles": "NS(=O)(=O)c1ccccc1OC(F)(F)F", "outcome": "inactive"}
{"smiles": "CC(C)CCCCCCOC(=O)C1CCCCC1C(=O)OCCCCCCC(C)C", "note": "(stereo not given)", "outcome": "inactive"}
{"smiles": "SCCSCCS", "outcome": "inactive"}
{"smiles": "CN=C(NC#N)NCCSCc1csc(N=C(N)N)n1", "outcome": "inactive"}
{"smiles": "C=CC(C)(O)CC/C=C(\\C)CC", "note": "(stereo not given)", "outcome": "inactive"}
{"smiles": "CO[Si](CCCS)(OC)OC", "outcome": "inactive"}
{"smiles": "CC(C)COC(=O)CC(C(=O)OCC(C)C)S(=O)(=O)O", "note": "(stereo not given)", "outcome": "inactive"}
{"smiles": "CN[C@@H]1[C@H](O)[C@H](NC)[C@H]2O[C@@]3(O)C(=O)C[C@@H](C)O[C@H]3O[C@@H]2[C@H]1O", "outcome": "inactive"}
{"smiles": "CC(=O)N(CC(O)CO)c1c(I)c(C(=O)NCC(O)CO)c(I)c(C(=O)NCC(O)CO)c1I", "note": "(stereo not given)", "outcome": "inactive"}
{"smiles": "CCOC(=O)CC(CC(=O)OCC)(OC(C)=O)C(=O)OCC", "outcome": "inactive"}
{"smiles": "NS(=O)(=O)c1cc2c(cc1Cl)NC(CC1CCCC1)NS2(=O)=O", "note": "(stereo not given)", "outcome": "inactive"}
{"smiles": "C[Si]1(C)N[Si](C)(C)N[Si](C)(C)N1", "outcome": "inactive"}
{"smiles": "CN(C)CCCNCCC#N", "outcome": "inactive"}
{"smiles": "Cc1ccc(S(=O)(=O)NC(=O)NC2CCCCCCC2)cc1", "outcome": "inactive"}
{"smiles": "Nc1c(NC/C=C\\COc2cc(CN3CCCCC3)ccn2)c(=O)c1=O", "outcome": "inactive"}
{"smiles": "CC(C)(CO)[C@@H](O)C(=O)NCCCO", "outcome": "inactive"}
{"smiles": "C[C@@H]1C[C@H]2[C@@H]3C[C@H](F)C4=CC(=O)C=C[C@]4(C)[C@@]3(F)[C@@H](O)C[C@]2(C)[C@@]1(O)C(=O)CO", "outcome": "inactive"}
